According to PubChem BioAssay:
Calls of active or inactive are those of the source. Unless noted, the rule behind the calls is not given here.

Tests used:
[1] = system: XIP peptide (Xip251-270) binding; experiment: XIP fragment 251-270 binding compounds – biochemical, small-molecule microarray, fluorescence 635/667 nm, 0.1 µg/mL protein, primary screen (AID 1182); details: fluorescent protein binding, 635 nm, higher = more signal, called active from +8 up or from −8 down
[2] = system: XIP peptide (Xip251-270); experiment: compounds binding XIP fragment 251-270 – biochemical, small-molecule microarray, fluorescence 635/667 nm, 0.5 µg/mL protein, primary screen (AID 1183); details: fluorescence 635 nm, higher = more signal
[3] = blood-stage malaria parasite viability loss – strain 3D7, DAPI fluorescence, 100 nL, primary screen (AID 1184);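 note: parasites grown inside human red blood cells in medium with human serum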; details: P. falciparum 3D7 growth, 3 d, higher = more signal
[4] = target: Homeobox protein Hox-A13 (Mus musculus) (UniProt Q62424); experiment: disruptors of Hoxa13 oligonucleotide interaction – biochemical, fluorescence polarization, labeled oligonucleotide, primary screen (AID 1185); details: Hoxa13:DNA binding, 15 min, higher = more signal, called active from +8 up or from −8 down
[5] = blockers of DNA damage checkpoint Chk1 activation – imaging, HeLa, hydroxyurea, phospho-Chk1 antibody, percent positive cells, primary screen (AID 1186); details: hydroxyurea-induced phospho-Chk1 immunofluorescence imaging, higher = more signal
[6] = blockers of DNA damage checkpoint Chk1 activation – imaging, HeLa, hydroxyurea, phospho-Chk1 nuclear intensity, primary screen (AID 1187); details: hydroxyurea-induced phospho-Chk1 immunofluorescence imaging, higher = more signal

Homeobox protein Hox-A13 (Mus musculus), sequence (Q62424 whole entry, looked up): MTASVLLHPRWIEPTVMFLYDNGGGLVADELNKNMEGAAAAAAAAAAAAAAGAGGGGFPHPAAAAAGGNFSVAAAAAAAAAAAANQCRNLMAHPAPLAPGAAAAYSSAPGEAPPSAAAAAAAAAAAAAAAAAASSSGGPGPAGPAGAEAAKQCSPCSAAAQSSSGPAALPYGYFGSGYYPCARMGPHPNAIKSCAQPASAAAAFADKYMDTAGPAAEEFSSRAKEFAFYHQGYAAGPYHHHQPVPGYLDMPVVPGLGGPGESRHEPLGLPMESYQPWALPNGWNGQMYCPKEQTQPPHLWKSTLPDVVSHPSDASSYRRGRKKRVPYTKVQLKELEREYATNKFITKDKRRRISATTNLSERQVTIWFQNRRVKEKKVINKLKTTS

Structure (SMILES)	composite z-score [1]	composite z-score [2]	z-score [3]	z-score [4]	z-score [5]	z-score [6]
COc1ccc([Si](C)(C)[C@@H]2[C@@H](CC(=O)N3CCC[C@H]3CO)O[C@]3(C(=O)N(Cc4cccc(N5CCCCC5=O)c4)c4ccccc43)[C@H]2C)cc1	2.84 (inactive)	0.799	-1.26	-2.93 (inactive)	-0.515 (inactive)	0.336 (inactive)
Cc1ccccc1C(O)C1C=CC2C(=O)N(c3ccccc3)C(=O)C2N1Nc1ccccc1 (configuration not stated)	0.766 (inactive)	0.889	-0.189	-2.86 (inactive)	-1.2 (inactive)	-1.11 (inactive)
COCCOC(=O)N1C(=O)[C@@]2(c3cc(C#CCCO)ccc31)[C@H](c1ccccc1OCCO)N1[C@H](c3ccccc3)[C@H](c3ccccc3)OC(=O)[C@H]1[C@@H]2C(N)=O	0.316 (inactive)	0.732	-2.22	-3.69 (inactive)	-0.271 (inactive)	-0.0408 (inactive)
C=CCOC(=O)[C@H]1[C@@H]2C(=O)O[C@@H](c3ccccc3)[C@@H](c3ccccc3)N2[C@@H](c2ccc(OCCOC(=O)[C@@H]3C[C@@H]4C(=O)N[C@@H](CCCCNC(C)=O)C(=O)N4[C@@H]3c3cccc(OCCO)c3)cc2)[C@]12C(=O)Nc1ccccc12	0.785 (inactive)	0.824	-1.55	-0.0913 (inactive)	0.321 (inactive)	0.0173 (inactive)
C=CC[C@@]1(C(=O)N(C)C)N=C(c2ccc(OCCCO)cc2)O[C@@H]1c1ccccc1CN=[N+]=[N-]	0.161 (inactive)	0.774	-2.33	-4.32 (inactive)	-0.274 (inactive)	-0.052 (inactive)
COc1ccc([Si](C)(C)[C@H]2[C@H](CCO)O[C@@]3(C(=O)N(Cc4cccc(N5C(=O)c6ccccc6Oc6ccccc65)c4)c4ccccc43)[C@@H]2C)cc1	0.505 (inactive)	0.571	-2.82	-0.884 (inactive)	-0.432 (inactive)	-0.702 (inactive)
CN(C)CCCNC(=O)[C@@]1(Cc2ccccc2I)c2ccccc2C(=O)N(C2CCCCC2)[C@H]1c1ccc(CO)cc1	0.645 (inactive)	0.611	-1.61	0.846 (inactive)	-0.332 (inactive)	-0.621 (inactive)
C[N+](C)(C)CCCCNC(=O)[C@H]1C[C@H]2C(=O)N[C@@H](Cc3ccccc3)C(=O)N2[C@H]1c1cccc(OCCO)c1	0.875 (inactive)	0.696	-0.352	-3.44 (inactive)	0.88 (inactive)	0.461 (inactive)
Cc1ccc(S[C@]2(C(=O)NCC(F)(F)F)CC(=O)N(Cc3ccccc3C(F)(F)F)[C@@H]2c2ccc(CO)cc2)cc1	0.859 (inactive)	0.843	0.186	-1.74 (inactive)	0.145 (inactive)	0.518 (inactive)
NC(=O)N1C(=O)C2C(C1=O)C1C=C(CCCO)C2C(C2CC2)N1Cc1sc2ccccc2c1Cl (configuration not stated)	0.632 (inactive)	0.692	-0.672	-4.04 (inactive)	-0.273 (inactive)	-0.171 (inactive)
COC(=O)[C@@]1(Cc2ccc(OC)cc2)[C@H]2c3cc(C(=O)N4CCCC4)n(Cc4ccc(Cl)c(C(F)(F)F)c4)c3C[C@H]2CN1C(=O)c1ccccc1	0.151 (inactive)	0.45	-1.37	0.806 (inactive)	-0.842 (inactive)	-0.559 (inactive)
NC(=O)N1C(=O)C2C(C1=O)C1C=C(CCCO)C2C(c2ccc(CN3CCCC3)cc2)N1Cc1sc2ccccc2c1Cl (configuration not stated)	-0.211 (inactive)	0.245	-0.44	-4.57 (inactive)	0.252 (inactive)	0.175 (inactive)
C=CCOC(=O)[C@H]1[C@@H]2C(=O)O[C@@H](c3ccccc3)[C@@H](c3ccccc3)N2[C@@H](c2ccc(OCCOC(=O)[C@H]3C[C@H]4C(=O)N[C@@H](CC(C)C)C(=O)N4[C@H]3c3ccc(O)cc3)cc2)[C@]12C(=O)Nc1ccccc12	0.386 (inactive)	0.818	-1.49	0.832 (inactive)	0.109 (inactive)	-0.0249 (inactive)
O=C1NC(=O)C2C1C=CC(C(O)c1ccc(B(O)O)cc1)N2Nc1ccc(Cl)cc1Cl (configuration not stated)	0.185 (inactive)	-0.0187	-0.195	-4.45 (inactive)	0.549 (inactive)	0.367 (inactive)
COCCCNC(=O)[C@@]1(CCC(=O)OC(C)(C)C)COC(c2ccc(OCCCO)cc2)=N1	0.192 (inactive)	0.732	-0.547	-5.74 (inactive)	-0.0385 (inactive)	0.304 (inactive)
C[C@]1(C(=O)O)c2ccccc2C(=O)N(Cc2cc(F)cc(C(F)(F)F)c2)[C@H]1c1ccc(CO)cc1	0.342 (inactive)	0.778	0.832	-1.83 (inactive)	0.117 (inactive)	0.239 (inactive)
CC1CC/C=C\[C@H]2OC34C=CCN(Cc5ccccc5)C(=O)[C@H]3N(CCCCCCO)C(=O)[C@@H]4C2C(=O)O1 (some centres not stated)	1.32 (inactive)	-0.367	-0.147	-5.85 (inactive)	0.0339 (inactive)	0.0311 (inactive)
